Mtb FBA inh: Mtb FBA enzyme inhibitors, primary screen, biochemical, fluorescence, strain H37Rv; Fructose-bisphosphate aldolase (Mycobacterium tuberculosis (strain ATCC 25618 / H37Rv)), …; inhibition, % at 1 µM; purified M. tuberculosis FBA, fluorescence read-out; actives 2.3% (n = 360,000); in the data active means inhibition above about 27%;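 further: 0% = vehicle and 100% = reference inhibitor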
Target sequence (P9WQA3 whole entry, looked up): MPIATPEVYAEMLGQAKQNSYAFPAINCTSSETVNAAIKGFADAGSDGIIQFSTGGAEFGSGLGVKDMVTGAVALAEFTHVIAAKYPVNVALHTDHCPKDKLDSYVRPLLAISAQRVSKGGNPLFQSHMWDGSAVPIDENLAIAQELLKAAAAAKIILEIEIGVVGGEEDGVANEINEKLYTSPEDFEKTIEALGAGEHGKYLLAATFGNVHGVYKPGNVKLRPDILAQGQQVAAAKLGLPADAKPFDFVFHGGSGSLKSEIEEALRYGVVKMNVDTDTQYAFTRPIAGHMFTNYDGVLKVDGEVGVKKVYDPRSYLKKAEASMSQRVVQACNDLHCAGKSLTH
Mtb hypoxia rep: PubChem AID 1159583; M. tuberculosis hypoxia-regulated fluorescent reporter, fluorescence; fluorescence inhibition, % (test concentration not listed); actives 0.1% (n = 300,000); in the data active means fluorescence inhibition mostly above about 23%, no sharp cut-off; inactive means mostly below about 17%
Mtb BioA inh: M. tuberculosis BioA enzyme inhibitors, primary screen, biochemical, plate reader, single point, HTS; inhibition, % at 9.99 µM; actives 0.096% (n = 360,000); AID 602481, 2012; 7,8-diaminopelargonic acid synthase BioA (Mycobacterium tuberculosis); purified M. tuberculosis BioA enzyme; in the data active means inhibition above about 40%
GDH-TPI counter: GDH-TPI coupling enzyme inhibitors, primary screen, artefact control for M. tuberculosis FBA inhibitor project, biochemical, absorbance, full deck; GDH-TPI coupled enzyme counterscreen, NADH absorbance; inhibition, % at 4.8 µM; actives 1.2% (n = 360,000); AID 588335, 2011; in the data active means inhibition above about 30%;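 further: 0% = DMSO wells and 100% = wells lacking the enzyme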
FadD28 binding: inhibitors of FadD28 bisubstrate probe binding, primary screen, biochemical, fluorescence polarization, single point; AID 588549, 2011; actives 0.22% (n = 360,000); Mycobacterium tuberculosis FadD28 fatty-acid-AMP ligase; inhibition, % at 12.5 µM; in the data active means inhibition above about 8.5%, passing the limit was not always enough
* hit, by the source's call; · = not tested or not shown; + = active, no number. An excerpt weighted towards active compounds, which were near 2.9% of everything screened.

SMILES | Mtb FBA inh | Mtb hypoxia rep | Mtb BioA inh | GDH-TPI counter | FadD28 binding
Nc1nnc(N2CCCCC2)s1 | 4 | 10 | 0 | 3 | 1
O=C(O)c1cc(O)c2c(c1)C(=O)c1cc(O)cc(O)c1C2=O | -2 | · | 4 | 19 | 13*
CN(C)N1C(=O)/C(=C/c2ccco2)SC1=Nc1ccccc1 | 5 | -9 | · | 40* | -1
COc1ccc(NC(=O)CNc2ccccc2N2CCCC2=O)cc1S(=O)(=O)N1CCOCC1 | -1 | 9 | 0 | 2 | 10*
COc1ccc(NC(=S)NNc2ccc(S(=O)(=O)Nc3ccccc3C(=O)O)cc2[N+](=O)[O-])cc1 | -4 | 11 | · | 41* | 22*
CC(=O)c1ccc(NS(=O)(=O)Cc2ccccc2)cc1 | 1 | -3 | · | 35* | 0
COc1ccc(C2C=C(C)Nc3nc(SC)nn32)cc1 (stereo not given) | 149* | 3 | 6 | 20 | -1
C(=N\n1cnnc1)/c1ccc(N2CCOCC2)cc1 | 5 | · | 0 | 34* | -1
Cc1ccc(-c2nnn(CC(=O)NC(=O)NC3CCCCC3)n2)cc1 | -2 | 0 | -1 | -3 | -1
CCCNC(=O)N1[C@@H]2CN(C(=O)Nc3ccc(F)cc3)c3ccccc3[C@@H]2[C@@H]1CO | · | · | 2 | · | ·
O=C(NCc1ccco1)c1cccc(-c2cncc3nccn23)c1 | 123* | · | 1 | -2 | -5
Cc1c(C(=O)Nc2nc3ccccc3[nH]2)oc2ccccc12 | 8 | -6 | · | 33* | 0
O=C(C[C@@H]1CC[C@H]2[C@@H](COC[C@@H](O)CN2C(=O)c2ccc(F)cc2)O1)Nc1ccc(-c2ccccc2)cc1 | · | · | 2 | · | ·
Nc1nccnc1C(=O)OCC(=O)c1ccc[nH]1 | 165* | 3 | 0 | 12 | -1
CCCCn1nc2cc(C(=O)NCCc3ccc(C)cc3)ccc2c1OCC | 22 | -3 | -1 | 1 | -2
Cc1cccc(-[n+]2c(C)cc(C)c3c(=O)[nH]c(=O)[nH]c32)c1 | + | · | 3 | 33* | -2
COc1cc(C=Nn2c(-c3n[nH]c4c3CCC4)n[nH]c2=S)cc(OC)c1O | · | 13 | · | · | ·
O=C(O)c1cccc(-c2ccc(/C=N/NC(=O)C3COc4ccccc4O3)o2)c1 (stereo not given) | 5 | · | · | 38* | -3
CN1CCS/C1=C/C=C1\SC(=S)N(CC(=O)O)C1=O | -38 | 58* | -78 | 14 | -1
Cc1noc(C)c1NC(=O)N(C)C[C@H]1Oc2c(NC(=O)Nc3ccc4c(c3)OCO4)cccc2C(=O)N([C@@H](C)CO)C[C@H]1C | · | · | 2 | · | ·
CCOC(=O)N1CCN(C(=O)CCSc2ccccc2)CC1 | 123* | 5 | 0 | -2 | -1
CCCCCCn1c(C)nc2c(c1=O)c1nc3ccccc3nc1n2N=Cc1ccco1 | · | 11 | · | · | ·
CC(CC(=O)Nc1cccc(Cl)c1Cl)=NNC(=O)c1ccccc1Br | · | 0 | · | · | ·
Nc1ccc2oc(-c3ccc4nc[nH]c4c3)nc2c1 | 6 | 12 | 2 | 31* | -6
CCOc1cc(/C=C2\C(=O)N(c3nc(-c4ccc(Br)cc4)cs3)N=C2c2ccccc2)ccc1O | 1 | 4 | -1 | 31* | 27*
SMILES | Mtb FBA inh | Mtb hypoxia rep | Mtb BioA inh | GDH-TPI counter | FadD28 binding
O=C(Nc1ccc(F)cc1)Nc1nnc(-c2ccncc2)s1 | 1 | 12 | -1 | 35* | 0
CCOC(=O)CCc1c(C)c2ccc(OCC)c(C)c2oc1=O | · | 5 | · | · | ·
Cc1nnc(N/N=C/c2c[nH]c3ccccc23)[nH]c1=O | 4 | · | -1 | 29 | 0
Cc1ccc(C(=O)NN2C(=O)C3C4C=CC(C4)[C@@H]3C2=O)cc1 (stereo not given in full) | 4 | 4 | · | 7 | 0
CC(C)(C)n1nnnc1C(c1cc2cc3c(cc2[nH]c1=O)OCO3)N1CCN(c2ccccc2)CC1 (stereo not given) | 26 | 16 | 2 | 15 | -2
CC(C)CC#Cc1ccc2c(c1)O[C@@H](CN(C)C(=O)c1cccc(F)c1)[C@H](C)CN([C@@H](C)CO)S2(=O)=O | · | · | 0 | · | ·
N#C/C(=C(/O)CSc1n[nH]c(N)n1)c1nc2ccccc2[nH]1 | 4 | 15 | · | 32* | -2
COCC(C)NC(=O)c1cc2c(ccc3ccccc32)oc1=O (stereo not given) | + | 11 | -1 | 9 | -4
COc1ccc(-c2cc(C(=O)OCC(=O)Nc3cc(C)on3)c3ccccc3n2)cc1OC | -1 | 0 | · | 0 | 0
CNC[C@@H]1Oc2ccc(NS(C)(=O)=O)cc2CC(=O)N([C@@H](C)CO)C[C@H]1C | · | · | 0 | · | ·
CCn1c(O)c(/C=N/NC(=O)c2ccccc2)c(=O)[nH]c1=S | 8 | -2 | · | 32* | -3
COc1ccc(S(=O)(=O)N(C)C[C@@H]2OCCCC[C@@H](C)Oc3ccc(NS(=O)(=O)c4cccs4)cc3C(=O)N([C@@H](C)CO)C[C@H]2C)cc1 | · | · | 4 | · | ·
O=C(CSc1nc(O)cc(=O)n1-c1ccccc1)Nc1nc2ccccc2s1 | 0 | 6 | -2 | -1 | 13*
CNc1cc(C)c(C#N)c2nc3ccccc3n12 | + | 22 | 0 | 4 | 0
CC(C)OC(=O)CSc1nc(N)c(C#N)c(-c2cccs2)c1C#N | 0 | -1 | -2 | 6 | -5
Cc1c(CC(=O)O)c(=O)oc2cc(OCc3ccc(Cl)cc3)ccc12 | 126* | 6 | 0 | 18 | -1
Cn1nc(NC(=O)C(F)(F)F)c2ncc(-c3ccccc3)nc21 | 6 | · | -1 | 32* | -1
CC(C)(C)OC(=O)COc1ccc(C=NNC(=O)CN2CCCCC2)cc1 | · | -7 | · | · | ·
NC(=O)C1CCN(C(=O)c2ccc3nc(-c4ccccc4)c(-c4ccccc4)nc3c2)CC1 | 66* | 7 | 0 | 24 | -1
Cc1ccc(NC(=S)NNC(=O)c2ccc(N3CCOCC3)c([N+](=O)[O-])c2)cc1Cl | -2 | · | · | 21 | 11*
O=C(N[C@H]1CC[C@H](CCNC(=O)C2CC2)O[C@H]1CO)c1ccncc1 | · | · | -1 | · | ·
CCN(CC)CCNC(=O)C1CCN(S(=O)(=O)c2c(C)noc2/C=C/c2ccccc2F)CC1 | 1 | -4 | 0 | 15 | -6
N=c1c2c(-c3ccccc3)c(-c3ccccc3)n(Cc3ccco3)c2ncn1CCCN1CCOCC1 | -2 | 21 | · | -8 | 8.8*
CCCn1c(NC(=O)c2ccccc2)nc2ccccc21 | 1 | -2 | -1 | 4 | -6
CC1(C)CC(=O)c2cc(OCC(=O)NCCCN3CCN(c4ccccc4F)CC3)ccc2O1 | 15 | 0 | 0 | 13 | 0
C/C(=N/Nc1ccccc1C(=O)O)c1cccs1 | -3 | · | 0 | 33* | -1
CN(C)c1ccc2c(c1)[C@@H]1C[C@H](CC(=O)O)O[C@H](CO)[C@@H]1O2 | · | · | -2 | · | ·
CC1Oc2ccccc2C=C1C=NNC(=O)[C@@H](C)NC(=O)OC(C)(C)C (stereo not given in full) | · | 0 | · | · | ·
COc1cccc(COc2ccc3ccc(=O)oc3c2)c1 | 9 | 4 | 0 | 10 | -3
